From PubChem BioAssay (EPA / NIEHS)
Activity calls are given as the source filed them. Rule for the calls: active = hit-call score of the fitted dose curve at least 0.9, where 1 is the maximum; inactive = score below 0.9.

How the values were obtained:
[1] = target: Transcription factor E2F1 (Homo sapiens) (UniProt Q01094); test: ATG_E2F_CIS: Attagene CIS-FACTORIAL HepG2 Assay for human E2F Transcription Factor 1 (AID 2282935); conditions: HepG2 Attagene cis-reporter, E2F reporter RNA transcripts; actives raise or lower the signal
Sequence of Transcription factor E2F1 (Homo sapiens) (Q01094 whole entry, looked up): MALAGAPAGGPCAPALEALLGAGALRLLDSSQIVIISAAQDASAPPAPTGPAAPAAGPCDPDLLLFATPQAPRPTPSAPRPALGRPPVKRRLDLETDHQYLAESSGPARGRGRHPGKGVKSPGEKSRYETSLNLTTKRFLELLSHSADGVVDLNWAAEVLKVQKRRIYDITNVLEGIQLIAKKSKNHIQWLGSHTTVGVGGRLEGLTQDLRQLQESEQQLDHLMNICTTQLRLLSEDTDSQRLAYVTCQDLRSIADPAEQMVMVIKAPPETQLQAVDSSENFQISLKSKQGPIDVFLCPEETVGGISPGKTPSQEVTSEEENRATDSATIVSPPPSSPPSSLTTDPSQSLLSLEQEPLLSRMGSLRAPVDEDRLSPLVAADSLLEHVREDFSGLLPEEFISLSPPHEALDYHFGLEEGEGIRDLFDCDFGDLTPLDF
Summary of the method: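 Gain or loss of reporter transcript, fitted against DMSO, reflects E2F1-driven transcription. Transiently transfected HepG2 dosed 24 h before RNA isolation. Quantified by fluorescent RT-PCR products separated by capillary electrophoresis.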

[2] = ATG_E_Box_CIS: Attagene CIS-FACTORIAL HepG2 Assay for human Enhancer Box (E-box) (AID 2282936); conditions: HepG2 E-box cis-reporter transcription, actives raise or lower the signal
Summary of the method: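 E-box-driven reporter transcripts measured in transiently transfected HepG2 after 24 h exposure: RNA reverse-transcribed, PCR-amplified, fluorescently labelled, digested and resolved by capillary electrophoresis. Gain or loss relative to DMSO.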

[3] = ATG_M_61_CIS: Attagene CIS-FACTORIAL HepG2 Assay for M61 Transcription Factor (Internal Marker) (AID 2282937); conditions: HepG2 Attagene CIS-FACTORIAL M61 internal marker reporter; actives raise or lower the signal
Summary of the method: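 HepG2 cells transiently transfected with cis-element-driven multiple reporter transcription units, dosed for 24 h. Reporter mRNA measured by RT-PCR, 6-FAM primer-extension labelling, HpaI digestion and capillary electrophoresis; bidirectional fit versus DMSO baseline.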

[4] = ATG_EGR_CIS: Attagene CIS-FACTORIAL HepG2 Assay for human Early Growth Response 1 (EGR1) (AID 2282938); conditions: HepG2 Attagene CIS-FACTORIAL EGR reporter mRNA; actives raise or lower the signal
Summary of the method: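 HepG2 cells transiently transfected with cis-promoter-driven multiplexed reporter transcription units; reporter mRNA measured 24 h after compound dosing by RT-PCR, 6-FAM primer extension, HpaI digestion and capillary electrophoresis. Bidirectional fit versus DMSO baseline.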

[5] = ATG_M_19_CIS: Attagene CIS-FACTORIAL HepG2 Assay for M19 Transcription Factor (Internal Marker) (AID 2282939); conditions: HepG2 Attagene CIS-FACTORIAL M19 internal marker reporter; actives raise or lower the signal
Summary of the method: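 HepG2, MRTU transient transfection, 24 h dosing. Total RNA → RT-PCR → 6-FAM primer extension → HpaI digest → CE fluorescence. Bidirectional curve fit, DMSO negative control.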

[6] = ATG_ERE_CIS: Attagene CIS-FACTORIAL HepG2 Assay for Estrogen Response Element (ERE) (AID 2282940); conditions: HepG2 ERE cis-reporter, Attagene RNA transcript; actives raise or lower the signal
Summary of the method: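 After a 24 h chemical treatment, RNA from reporter-transfected HepG2 cells is reverse-transcribed, PCR-amplified and fluorescently labelled. Fragments separated by capillary electrophoresis give reporter signal; DMSO serves as negative control.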

[7] = ATG_Ets_CIS: Attagene CIS-FACTORIAL HepG2 Assay for human Erythroblast Transformation Specific (ETS) (AID 2282941); conditions: HepG2 ETS cis-reporter transcription, actives raise or lower the signal
Summary of the method: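 Bidirectional fit versus DMSO of reporter mRNA signal, detected by RT-PCR and capillary electrophoresis in HepG2 cells transiently transfected with cis-element reporters and dosed 24 h.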

[8] = target: Hepatocyte nuclear factor 3-beta (Homo sapiens) (UniProt Q9Y261); test: ATG_FoxA2_CIS: Attagene CIS-FACTORIAL HepG2 Assay for human Forkhead box A2 (FOXA2) (AID 2282942); conditions: HepG2 cis-reporter transcription factor activity, 24 h; actives raise or lower the signal
Sequence of Hepatocyte nuclear factor 3-beta (Homo sapiens) (Q9Y261 whole entry, looked up): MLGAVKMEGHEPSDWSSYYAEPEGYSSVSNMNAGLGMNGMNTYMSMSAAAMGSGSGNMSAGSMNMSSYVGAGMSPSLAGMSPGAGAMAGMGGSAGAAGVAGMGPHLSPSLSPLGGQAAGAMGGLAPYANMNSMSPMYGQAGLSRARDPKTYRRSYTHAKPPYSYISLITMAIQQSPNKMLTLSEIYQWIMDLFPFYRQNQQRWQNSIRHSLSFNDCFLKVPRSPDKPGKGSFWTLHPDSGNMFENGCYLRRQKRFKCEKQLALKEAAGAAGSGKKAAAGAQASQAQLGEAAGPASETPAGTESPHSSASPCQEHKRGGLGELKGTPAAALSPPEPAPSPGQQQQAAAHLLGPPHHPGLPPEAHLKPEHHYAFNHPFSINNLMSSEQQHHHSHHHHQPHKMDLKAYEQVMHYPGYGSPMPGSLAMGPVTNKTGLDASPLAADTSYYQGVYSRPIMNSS
Summary of the method: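 HepG2 cells transiently transfected with multiple cis-regulated reporter transcription units, dosed for 24 h. Reporter mRNA measured by RT-PCR, 6-FAM labelling, HpaI digestion and capillary electrophoresis; bidirectional fitting against DMSO baseline.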

[9] = ATG_FoxO_CIS: Attagene CIS-FACTORIAL HepG2 Assay for human Forkhead box O (FoxO) (AID 2282943); conditions: HepG2 Attagene cis-reporter, FoxO element, mRNA; actives raise or lower the signal
Summary of the method: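 HepG2, transient MRTU transfection (cis element, endogenous TFs). Dose 24 h. TriZol RNA → oligo(dT) RT → PCR → 6-FAM primer extension → HpaI cut → CE. Gain/loss vs DMSO.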

[10] = ATG_GLI_CIS: Attagene CIS-FACTORIAL HepG2 Assay for human Zinc Finger Protein GLI1 (AID 2282945); conditions: HepG2, Attagene cis-factorial reporter mRNA, GLI element; actives raise or lower the signal
Summary of the method: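 Bidirectional curve fits relative to DMSO, using reporter mRNA levels from RT-PCR plus capillary electrophoresis. Cells were HepG2 transiently carrying cis-regulated reporter constructs, harvested 24 h after dosing.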

[11] = ATG_ISRE_CIS: Attagene CIS-FACTORIAL HepG2 Assay for human Interferon Regulatory Factor 1 (IRF1) binding to an Interferon-Stimulated Response Element (ISRE) (AID 2282948); conditions: HepG2 ISRE cis-reporter (Attagene), mRNA transcription readout; actives raise or lower the signal
Summary of the method: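 Uses HepG2 liver cells transfected with cis-regulated reporters and measures mRNA 24 h post-dosing through RT-PCR, primer-extension labelling and capillary electrophoresis, with DMSO as negative control.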

[12] = ATG_M_32_CIS: Attagene CIS-FACTORIAL HepG2 Assay for M32 Transcription Factor (Internal Marker) (AID 2282949); conditions: HepG2 Attagene cis-factorial M32 reporter, mRNA; actives raise or lower the signal;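 note: background control marker of the multiplexed CIS panel rather than a real target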
Summary of the method: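 HepG2 human liver cells transiently transfected with cis-promoter-driven multiple reporter transcription units, dosed 24 h. Reporter mRNA quantified by RT-PCR, FAM-labelled primer extension, HpaI digest and capillary electrophoresis; bidirectional fit versus DMSO baseline.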

[13] = ATG_M_06_CIS: Attagene CIS-FACTORIAL HepG2 Assay for M06 Transcription Factor (Internal Marker) (AID 2282950); conditions: HepG2 Attagene CIS-FACTORIAL M06 internal marker reporter; actives raise or lower the signal
Summary of the method: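 Measured 24 h post-dosing in transiently transfected HepG2 cells, this internal-marker endpoint reports reporter mRNA via RT-PCR with fluorescent primer extension and capillary electrophoresis. DMSO served as negative control and baseline for bidirectional fitting.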

[14] = target: Hypoxia-inducible factor 1-alpha (Homo sapiens) (UniProt Q16665); test: ATG_HIF1a_CIS: Attagene CIS-FACTORIAL HepG2 Assay for human Hypoxia Inducible Factor 1 (HIF1A) (AID 2282951); conditions: HepG2 Attagene cis-factorial HIF1a reporter transcription; actives raise or lower the signal
Sequence of Hypoxia-inducible factor 1-alpha (Homo sapiens) (Q16665 whole entry, looked up): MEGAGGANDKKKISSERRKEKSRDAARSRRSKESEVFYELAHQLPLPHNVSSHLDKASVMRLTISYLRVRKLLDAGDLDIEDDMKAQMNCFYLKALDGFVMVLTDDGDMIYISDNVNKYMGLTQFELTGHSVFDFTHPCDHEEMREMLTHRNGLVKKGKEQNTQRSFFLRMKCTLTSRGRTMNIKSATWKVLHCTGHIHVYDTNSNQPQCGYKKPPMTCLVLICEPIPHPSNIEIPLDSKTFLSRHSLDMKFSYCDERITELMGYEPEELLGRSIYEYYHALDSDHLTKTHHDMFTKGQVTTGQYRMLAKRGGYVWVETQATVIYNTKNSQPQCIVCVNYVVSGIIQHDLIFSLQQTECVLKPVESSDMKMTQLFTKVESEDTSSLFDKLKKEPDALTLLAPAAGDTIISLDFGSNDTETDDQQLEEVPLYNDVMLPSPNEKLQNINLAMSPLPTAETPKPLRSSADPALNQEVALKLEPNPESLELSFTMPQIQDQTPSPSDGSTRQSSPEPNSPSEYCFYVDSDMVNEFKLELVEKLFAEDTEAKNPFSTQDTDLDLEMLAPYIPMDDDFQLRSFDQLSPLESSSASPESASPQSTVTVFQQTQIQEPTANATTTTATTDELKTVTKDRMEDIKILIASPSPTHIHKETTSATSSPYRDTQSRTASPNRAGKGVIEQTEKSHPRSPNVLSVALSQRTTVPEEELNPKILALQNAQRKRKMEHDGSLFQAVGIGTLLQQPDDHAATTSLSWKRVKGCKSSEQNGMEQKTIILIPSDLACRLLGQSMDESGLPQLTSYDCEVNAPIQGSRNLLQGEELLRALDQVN
Summary of the method: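 HepG2 cells transiently transfected with multiplexed cis-promoter reporter units; reporter mRNA read 24 h after dosing by RT-PCR, 6-FAM primer-extension labelling, HpaI digestion and capillary electrophoresis. Bidirectional fit versus DMSO baseline.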

[15] = target: Hepatocyte nuclear factor 6 (Homo sapiens) (UniProt Q9UBC0); test: ATG_HNF6_CIS: Attagene CIS-FACTORIAL HepG2 Assay for human Hepatocyte Nuclear Factor 6 (HNF6) (AID 2282952); conditions: HepG2 Attagene cis-factorial HNF6 reporter transcription; actives raise or lower the signal
Sequence of Hepatocyte nuclear factor 6 (Homo sapiens) (Q9UBC0 whole entry, looked up): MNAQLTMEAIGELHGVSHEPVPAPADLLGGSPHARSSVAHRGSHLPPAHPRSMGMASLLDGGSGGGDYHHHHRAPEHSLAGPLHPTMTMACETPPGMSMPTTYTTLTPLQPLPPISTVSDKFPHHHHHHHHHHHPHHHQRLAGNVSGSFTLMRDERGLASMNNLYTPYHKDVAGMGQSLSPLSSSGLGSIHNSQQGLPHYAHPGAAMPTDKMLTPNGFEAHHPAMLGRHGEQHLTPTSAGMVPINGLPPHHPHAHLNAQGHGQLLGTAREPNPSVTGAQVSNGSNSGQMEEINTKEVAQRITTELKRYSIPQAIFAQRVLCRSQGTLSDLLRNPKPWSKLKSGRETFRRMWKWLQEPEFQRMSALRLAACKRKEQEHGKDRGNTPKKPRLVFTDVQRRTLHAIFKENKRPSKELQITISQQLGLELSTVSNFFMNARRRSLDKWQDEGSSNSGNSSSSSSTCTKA
Summary of the method: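 Endogenous transcription factor activity in human HepG2 liver cells was captured through cis-regulated reporter constructs. After 24 h treatment, reporter mRNA was measured by RT-PCR with capillary electrophoresis, and activity was fitted in both directions relative to DMSO.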

[16] = ATG_MRE_CIS: Attagene CIS-FACTORIAL HepG2 Assay for human Metal Responsive Element (MRE) (AID 2282954); conditions: HepG2 MRE cis-reporter transcription, Attagene multiplex; actives raise or lower the signal
Summary of the method: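 Endogenous MRE-dependent transcription read as reporter mRNA in transiently transfected human HepG2 cells at 24 h. RNA reverse-transcribed, PCR-amplified, labelled and resolved by capillary electrophoresis; gain or loss relative to DMSO.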

[17] = target: Bile acid receptor (Homo sapiens) (UniProt Q96RI1); test: ATG_IR1_CIS: Attagene CIS-FACTORIAL HepG2 Assay for human Nuclear Receptor Subfamily 1 Group H Member 4 (NR1H4), IR1 submotif (AID 2282946); conditions: IR1 reporter transcription, actives raise or lower the signal
Sequence of Bile acid receptor (Homo sapiens) (Q96RI1 whole entry, looked up): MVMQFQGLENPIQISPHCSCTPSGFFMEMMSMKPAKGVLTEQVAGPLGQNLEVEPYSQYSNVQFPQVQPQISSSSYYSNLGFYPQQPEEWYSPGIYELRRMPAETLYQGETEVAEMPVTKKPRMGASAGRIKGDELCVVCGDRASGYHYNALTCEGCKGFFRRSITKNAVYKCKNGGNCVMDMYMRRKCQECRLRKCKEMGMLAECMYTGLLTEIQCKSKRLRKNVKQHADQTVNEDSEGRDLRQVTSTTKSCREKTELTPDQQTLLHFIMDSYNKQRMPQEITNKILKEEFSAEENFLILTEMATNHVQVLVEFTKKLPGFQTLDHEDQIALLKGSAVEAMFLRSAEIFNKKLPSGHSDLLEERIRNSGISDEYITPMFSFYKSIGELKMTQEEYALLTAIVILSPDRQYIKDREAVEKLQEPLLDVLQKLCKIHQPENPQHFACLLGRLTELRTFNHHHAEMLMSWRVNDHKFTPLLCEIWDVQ
Summary of the method: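 HepG2 cells transiently transfected with multiplexed cis-element reporter units read endogenous transcription factor activity. After 24 h compound exposure, reporter mRNA was quantified by RT-PCR, fluorescent labelling, HpaI digestion and capillary electrophoresis; bidirectional fitting versus DMSO baseline.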

[18] = ATG_GRE_CIS: Attagene CIS-FACTORIAL HepG2 Assay for human Glucocorticoid Response Elements (GRE) (AID 2282947); conditions: HepG2 GRE cis-reporter, Attagene multiplex mRNA; actives raise or lower the signal
Summary of the method: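 Reporter transcripts read by RT-PCR with capillary electrophoresis fluorescence after a 24 h chemical exposure of HepG2 cells transiently transfected with multiple cis-element reporter units. Gain or loss fitted against DMSO.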

[19] = target: Heat shock factor protein 1 (Homo sapiens) (UniProt Q00613); test: ATG_HSE_CIS: Attagene CIS-FACTORIAL HepG2 Assay for human Heat Shock Transcription Factor 1 (HSE) (AID 2282953); conditions: HepG2 HSE cis-reporter, Attagene RNA transcription; actives raise or lower the signal
Sequence of Heat shock factor protein 1 (Homo sapiens) (Q00613 whole entry, looked up): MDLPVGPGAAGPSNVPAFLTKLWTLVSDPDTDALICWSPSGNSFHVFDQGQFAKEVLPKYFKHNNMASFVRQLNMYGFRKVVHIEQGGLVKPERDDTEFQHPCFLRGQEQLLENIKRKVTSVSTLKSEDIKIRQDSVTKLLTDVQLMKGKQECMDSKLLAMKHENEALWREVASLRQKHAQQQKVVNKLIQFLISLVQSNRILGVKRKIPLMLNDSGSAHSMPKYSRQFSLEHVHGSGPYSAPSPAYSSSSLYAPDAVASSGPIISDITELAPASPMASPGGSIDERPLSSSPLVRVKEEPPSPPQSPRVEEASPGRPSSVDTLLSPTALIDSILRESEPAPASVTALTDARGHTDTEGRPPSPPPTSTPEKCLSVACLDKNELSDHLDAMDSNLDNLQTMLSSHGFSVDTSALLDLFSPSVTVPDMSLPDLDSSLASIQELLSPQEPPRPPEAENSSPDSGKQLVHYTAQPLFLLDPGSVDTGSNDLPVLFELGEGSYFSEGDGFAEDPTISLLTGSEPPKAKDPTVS
Summary of the method: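 Reporter mRNA induction in HepG2 is measured 24 h after dosing, using transiently transfected multiplexed cis-regulated reporter units. Signal comes from capillary electrophoresis of labelled RT-PCR products, with DMSO as negative control.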

[20] = ATG_GATA_CIS: Attagene CIS-FACTORIAL HepG2 Assay for human GATA Binding Protein (AID 2282944); conditions: HepG2 GATA cis-element reporter, Attagene multiplex mRNA; actives raise or lower the signal
Summary of the method: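 Cells: HepG2, transiently transfected with cis-regulated reporter transcription units. Exposure: 24 h. Detection: RT-PCR plus capillary electrophoresis of FAM-labeled fragments. Analysis: bidirectional, DMSO as baseline.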

Measured: AC50

CCOP(=S)(Oc1ccc([N+](=O)[O-])cc1)c1ccccc1 (stereo not drawn)
active: [6] 3.35 µM
not listed: [17] | [18] | [19] | [20]
inactive: all other assays above

Nc1ccc(Sc2ccc(N)cc2)cc1
active: [6] 14.4 µM | [14] 45.3 µM | [16] 77.3 µM
not listed: [20]
inactive: all other assays above

O=C(O)C=CC(F)(C(F)(F)F)C(F)(F)F
not listed: [20]
inactive: all other assays above

CCC1(c2ccccc2)C(=O)N=C(O)NC1=O (stereo not drawn)
not listed: [17] | [18] | [19] | [20]
inactive: all other assays above

COCCOCCO
not listed: [17] | [18]
inactive: all other assays above

ClC1=C(Cl)C2(Cl)C3C(Cl)C(Cl)CC3C1(Cl)C2(Cl)Cl (stereo not drawn)
active: [2] 52.3 µM | [4] 25.2 µM | [6] 11.2 µM | [17] 17.1 µM | [16] 41.2 µM
not listed: [19] | [20]
inactive: all other assays above

CC(C)Nc1ccc(Nc2ccccc2)cc1
active: [2] 54.8 µM | [11] 43.2 µM | [19] 49.6 µM
not listed: [20]
inactive: all other assays above

Cc1ccc(N)cc1N
not listed: [19] | [20]
inactive: all other assays above
